RGS8-Gao reg: regulators of human RGS8-Galphao interaction; P09471; multiplexed bead flow cytometry, RGS8-Galphao binding; actives lie on both sides; response (percent of control binding), % at 10 µM; 220,000 tested, 0.34% active; AID 1423; in the data active means response below about 60% or above about 140%; inactive means in between;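 further: Galphao activated as the GDP aluminium fluoride complex binding bead-coupled RGS8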
RGS7-Gao reg: regulators of human RGS7-Galphao interaction; binding response (% of control), % at 10 µM; Multiplexed bead flow cytometry, RGS7-Galphao binding; actives lie on both sides; AID 1439; P09471; 220,000 tested, 0.35% active; in the data active means binding response below about 49% or above about 150%; inconclusive means no clear call, values can overlap the other calls; inactive means in between;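 further: fluorescent Galphao held in activated GDP-AlF4 state binding bead-coupled RGS7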
RGS4-Gao reg: modulates binding of RGS4 to human Galphao; 220,000 tested, 0.33% active; P09471; AID 1415; Multiplexed bead flow cytometry; actives lie on both sides; binding response (% of control), % at 10 µM; in the data active means binding response below about 49% or above about 150%; inactive means in between;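 further: fluorescent Galphao activated with aluminum fluoride binding bead-coupled RGS4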
Avidin fluor: compound fluoresces at 488/530 nm on avidin beads. compound fluorescence 488/530 nm, flow cytometry; hits give high values. fluorescence (KMESF) at 10 µM. 220,000 tested, 0.38% active; in the data active means fluorescence above about 47
RGS16-Gao: regulators of human RGS16-Galphao interaction; O15492+P09471; bead-based flow cytometry RGS16-Galphao binding, fluorescence; actives lie on both sides; binding response (% of control), % at 10 µM; 220,000 tested, 0.38% active; call rule not given here;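 further: Galphao activated by GDP with aluminum fluoride before binding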
Target sequence (O15492 whole entry, looked up): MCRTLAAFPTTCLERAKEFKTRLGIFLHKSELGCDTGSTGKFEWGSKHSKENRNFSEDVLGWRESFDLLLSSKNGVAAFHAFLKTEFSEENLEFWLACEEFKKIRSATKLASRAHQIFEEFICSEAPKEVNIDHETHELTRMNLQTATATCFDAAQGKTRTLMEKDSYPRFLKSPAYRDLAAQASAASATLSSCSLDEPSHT
Target sequence (P09471 whole entry, looked up): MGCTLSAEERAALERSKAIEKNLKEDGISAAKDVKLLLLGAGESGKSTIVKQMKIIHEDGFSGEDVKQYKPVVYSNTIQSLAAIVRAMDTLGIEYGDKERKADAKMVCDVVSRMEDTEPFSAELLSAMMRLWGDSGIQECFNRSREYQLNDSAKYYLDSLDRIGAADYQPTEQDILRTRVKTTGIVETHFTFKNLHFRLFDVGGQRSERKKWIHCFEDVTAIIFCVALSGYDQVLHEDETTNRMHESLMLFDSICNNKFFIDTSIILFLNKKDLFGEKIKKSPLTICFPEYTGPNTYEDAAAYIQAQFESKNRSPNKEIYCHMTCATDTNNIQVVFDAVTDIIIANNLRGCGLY
GSH bead fluor: GSH bead compound fluorescence profile. 190,000 tested, 0.25% active. GSH beads flow cytometry, compound fluorescence 488/530 nm; hits give high values. fluorescence (KMESF) at 10 µM; in the data active means fluorescence above about 89;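 further: glutathione beads carrying GST-tagged Bcl family fusion proteins plus one bare bead set; values are compound well signal with DMSO vehicle wells as background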
* marks the source's active call; other numbers are inactive results; ? = inconclusive; . = not tested or not shown; [ ] = another dose, or the depositor's remark. Shown are actives, neighbours in structure and some others; about 1.2% of the full set was active somewhere.

SMILES | RGS8-Gao reg | RGS7-Gao reg | RGS4-Gao reg | Avidin fluor | RGS16-Gao | GSH bead fluor
COc1cc2c3nnc(-c4ccc(F)cc4)c-3cn(Cc3cccc(F)c3)c2cc1OC | 103 | 91 | 89 | 19 | 106 | 90*
NCCSc1c(-c2ccccc2)[nH]c2ccccc12 | 13* | -8.4* | 5.5* | -1 | -3.3* | 17
COC(=O)Nc1cc([N+](=O)[O-])ccc1OC | 103 | 112 | 101 | 19 | 101 | 11
COc1cccc(NC(=O)CSc2ncnc3c2cnn3Cc2ccccc2)c1 | 101 | 96 | 102 | 12 | 101 | 33
Cc1nnc(-c2cnn(-c3ccccc3)c2N)n1Cc1ccncc1 | 100 | 122 | 105 | 78* | 106 | 13
O=C(COC(=O)c1ccccc1Oc1ccccc1)NC1CC1 | 100 | 103 | 103 | 9 | 102 | 16
CC(C)(C)NC(=O)NC(=O)COC(=O)c1ccco1 | 103 | 106 | 102 | 8 | 102 | 261*
CN(C)CCCNC(=O)c1cc(S(=O)(=O)N2CCOCC2)ccc1F | 142*[activator] | 141 | 166*[activator] | 9 | 172 | 31
c1cncc(CNc2nc(N3CCOCC3)nc(N3CCOCC3)n2)c1 | 95 | 131 | 111 | 67* | 98 | 34
CN1CCN(c2ccc(Cl)cc2NC(=O)c2nn(-c3ccccc3)c(=O)c3ccccc23)CC1 | 102 | 95 | 104 | 12 | 104 | 92*
CC(=O)Nc1cc2c(=O)n(Cc3ccccc3)c(C)nc2cc1N1CCOCC1 | 102 | 113 | 107 | 52* | 105 | 37
O=C(Nc1ccccc1)Nc1nccs1 | 103 | 97 | 98 | 34 | 101 | 14
COC(=O)c1sc2ccccc2c1N | 102 | 98 | 98 | 7 | 104 | 17
O=C(OCC(=O)N1CCOCC1)c1ccc2c(c1)OCCO2 | 42* | 30* | 32* | 1 | -154 | 12
CN(/N=C/c1ccc(O)cc1O)c1ncc(C(F)(F)F)cc1Cl | 101 | ? | 103 | 7 | 104 | .
COc1cccc(CSc2nnc(C(F)(F)F)n2Cc2ccc(F)cc2)c1 | 12* | 12* | 20* | -2 | 0.4* | 27
COC(=O)c1sccc1NC(=O)c1c(C)noc1C | 96 | 97 | 97 | 33 | 92 | 10
CN1CCN(c2ccc(Cl)cc2NC(=O)C2COc3ccccc3O2)CC1 (configuration not stated) | 102 | 97 | 96 | 7 | 111 | 264*
CCc1ccc(-c2nc(SCC(=O)N3CCOCC3)n[nH]2)cc1 | 98 | 97 | 98 | 6 | 99 | 16
CN1CCN(CCC(=O)Nc2ccc(Br)cc2)CC1 | 100 | 99 | 100 | 11 | 102 | 16
CCOCCCn1c(=NC(=O)c2ccco2)c(C(=O)OCC)cc2c(=O)n3cccc(C)c3nc21 | 103 | ? | 101 | 8 | 99 | .
C=CCn1c(-c2ccc(C)cc2)nc2ccccc21 | 101 | 114 | 103 | 47* | 105 | 31
COC(CNC(=O)c1c[nH]c2ccc(S(=O)(=O)N3CCC4(CC3)OCCO4)cc2c1=O)OC | 90 | 96 | 95 | 3 | 70 | 26
CC(C)(C)NC(=O)CSc1nc(N)c(-c2ccccc2)c(=O)[nH]1 | 105 | 99 | 103 | 15 | 109 | 14
Cc1nn(Cc2cccc(C(N)=O)c2)c(C)c1Br | 101 | ? | 98 | 6 | 106 | .
SMILES | RGS8-Gao reg | RGS7-Gao reg | RGS4-Gao reg | Avidin fluor | RGS16-Gao | GSH bead fluor
CCN1C(=O)S/C(=C/c2ccsc2)C1=O | 104 | 106 | 99 | 52* | 105 | 26
COc1ccc(CN2CCN(S(=O)(=O)c3ccc(F)cc3)CC2)c(OC)c1OC | 101 | 99 | 84 | 9 | 99 | 56
CN(CCN1CCc2ccccc2C1)Cc1nc(Cc2ccccc2F)no1 | 27* | 17* | 28* | 2 | 20* | 13
Cc1nnc(SCc2ccccn2)n(N)c1=O | 100 | 98 | 101 | 4 | 98 | 10
O=C(CN1CCC(NC(=O)c2ccco2)CC1)Nc1cccc2ccccc12 | 107 | 117 | 119 | 6 | 109 | 120*
COc1cc(C(=O)Nc2ccc3c(c2)N(C(=O)CN2CCN(C)CC2)c2ccccc2CC3)cc(OC)c1OC | 101 | ? | 105 | 8 | 105 | .

Bioassay records deposited in PubChem by NMMLSC.
